# Data: article PMC11062922 (Nature Chemical Biology, 2023)
# Tested on: EPHB2
# Parameters: species or system human, MV4-11 + K-562 + COLO205 + SK-N-BE2 + OVCAR-8
# Details: read-out: apparent Kd; compound concentrations:100 nM and 1000 nM (sheet 'Samples'); n = 1
row,SMILES,potency estimated from few doses [µM]
1,NCCNS(=O)(=O)c1ccc(-c2ccnc3[nH]ccc23)cc1 [GSK977617A],0.189
2,O=C1NC(=O)C(N2CCc3ccccc32)=C1c1ccccc1Cl [SB-373598],0.11
3,Cl.Cl.NCC(C(=O)Nc1cc(Br)c(-c2ccnc3[nH]ccc23)s1)c1ccccc1.NCC(C(=O)Nc1cc(Br)c(-c2ccnc3[nH]ccc23)s1)c1ccccc1 (stereo not drawn) [GSK1269851A],0.0949
4,CC(C)N1CCC(n2cnc(-c3ccc(F)cc3)c2-c2ccnc(N)n2)CC1 [SB-223132],0.385
5,CN1C[C@@H]2Cn3c(c(C4=C(c5cn(C)c6ccccc56)C(=O)NC4=O)c4ccccc43)C[C@H]2C1.Cl [RO0320234-001],0.0529
6,Cc1ccc2c(-c3ccncc3)c(-c3ccc(F)cc3)nn2c1.Cl [GW461484A],0.341

# Tested on: EPHB3
# Parameters: species or system human, MV4-11 + K-562 + COLO205 + SK-N-BE2 + OVCAR-8
# Details: read-out: apparent Kd; compound concentrations:100 nM and 1000 nM (sheet 'Samples'); n = 1
row,SMILES,potency estimated from few doses [µM]
1,NCCNS(=O)(=O)c1ccc(-c2ccnc3[nH]ccc23)cc1 [GSK977617A],1.78
2,O=C1NC(=O)C(N2CCc3ccccc32)=C1c1ccccc1Cl [SB-373598],0.549
3,Cl.Cl.NCC(C(=O)Nc1cc(Br)c(-c2ccnc3[nH]ccc23)s1)c1ccccc1.NCC(C(=O)Nc1cc(Br)c(-c2ccnc3[nH]ccc23)s1)c1ccccc1 (stereo not drawn) [GSK1269851A],1.18
4,CC(C)N1CCC(n2cnc(-c3ccc(F)cc3)c2-c2ccnc(N)n2)CC1 [SB-223132],1.41
5,CN1C[C@@H]2Cn3c(c(C4=C(c5cn(C)c6ccccc56)C(=O)NC4=O)c4ccccc43)C[C@H]2C1.Cl [RO0320234-001],1.03
6,Cc1ccc2c(-c3ccncc3)c(-c3ccc(F)cc3)nn2c1.Cl [GW461484A],1.96

# Tested on: EPHB4
# Parameters: species or system human, MV4-11 + K-562 + COLO205 + SK-N-BE2 + OVCAR-8
# Details: read-out: apparent Kd; compound concentrations:100 nM and 1000 nM (sheet 'Samples'); n = 1
row,SMILES,potency estimated from few doses [µM]
1,NCCNS(=O)(=O)c1ccc(-c2ccnc3[nH]ccc23)cc1 [GSK977617A],0.171
2,O=C1NC(=O)C(N2CCc3ccccc32)=C1c1ccccc1Cl [SB-373598],0.129
3,Cl.Cl.NCC(C(=O)Nc1cc(Br)c(-c2ccnc3[nH]ccc23)s1)c1ccccc1.NCC(C(=O)Nc1cc(Br)c(-c2ccnc3[nH]ccc23)s1)c1ccccc1 (stereo not drawn) [GSK1269851A],0.0546
4,CC(C)N1CCC(n2cnc(-c3ccc(F)cc3)c2-c2ccnc(N)n2)CC1 [SB-223132],0.314
5,CN1C[C@@H]2Cn3c(c(C4=C(c5cn(C)c6ccccc56)C(=O)NC4=O)c4ccccc43)C[C@H]2C1.Cl [RO0320234-001],0.0159
6,Cc1ccc2c(-c3ccncc3)c(-c3ccc(F)cc3)nn2c1.Cl [GW461484A],0.275
